Records with an inconclusive call do not appear. A call without a number means that no potency is given here. The source made the active and inactive calls. Unless noted, calls come from the whole dose curve; as a rule, active = well fitted curve in the direction sought with a large enough effect; inconclusive = small, poorly fitted or top-dose-only effect, or another doubt; inactive = no such curve, though single readings can be large; an effect the other way counts as inactive or inconclusive.
Experiments:
[1] = target: Glutathione peroxidase 1 (Homo sapiens) (UniProt P07203); assay: Primary qHTS Assay for Inhibitors of Recombinant Selenoprotein Glutathione Peroxidase 1 (GPX1) (AID 1845191); note: nearly all actives have a fitted effect of over 65% in size; note: potency is the fitted concentration of half-maximal effect
Summary of the method: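 Recombinant GPX1 (10 nM final) was preincubated with compound for 30 min at room temperature, then reacted with 1 mM GSH, 0.5 mM CHP, 0.5 mM NADPH and 100 nM glutathione reductase; NADPH fluorescence (340/450 nm) was read at 0 and 15 min.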

[2] = Primary fluorescence-based thiol-reactive (MSTI) qHTS assay for identification of artifact compounds. (AID 1845221); note: nearly all actives have a fitted effect of over 65% in size; note: potency is the fitted concentration of half-maximal effect
Summary of the method: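 First, 4 uM MSTI in 2% DMSO/PBS pH 7.4 was dispensed; next, compounds were added; then plates sat 1 h at room temperature without light. Finally, emission at 598 nm was recorded.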

[3] = test system: Nanoluciferase (engineered Oplophorus gracilirostris luciferase); assay: Primary Nanoluciferase (NLuc) qHTS assay for identification of artifact compounds. (AID 1845222); note: potency is the fitted concentration of half-maximal effect
Summary of the method: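 Using secreted nanoluciferase in S16 culture medium (0.22 um filtered, 1:55 dilution), compounds were preincubated 15 min at RT. Signal was generated with Nano-Glo reagent (1:100) over 5 min.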

[4] = Primary redox qHTS assay for identification of artifact compounds. (AID 1845223)
Summary of the method: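 Amplex Red (25 uM) and HRP (250 mU/mL) in HBSS, with compounds for 15 min, then 250 uM DTT for 30 min, room temperature, dark. Fluorescence 525/598 nm read; normalized to DMSO and 10 uM DA3003; Hill fit.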

[5] = qHTS drug screen for cell cycle checkpoint inhibitors in PARPi-resistant BRCA-mutant ovarian cancer cell lines. (AID 1963452; calls by dose curve); details: PEO1/OlaR viability, CellTiter-Glo luminescence, 96 h, stronger effect = lower value
Summary of the method: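 PEO1, PEO4 and PEO1/OlaR ovarian cancer cells, 600 per well, exposed 96 h at 37C to a dilution series. Viability read by CellTiter-Glo luminescence, normalized to DMSO and empty wells; activity summarized as Z-AUC.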

[6] = target: Luciferin 4-monooxygenase (Photinus pyralis) (UniProt P08659); assay: Primary firefly luciferase (FLuc) qHTS assay for identification of artifact compounds. (AID 1845220); note: nearly all actives have a fitted effect of over 60% in size
Summary of the method: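 In this counter-screen for luciferase artifacts, test compounds met substrate (10 uM each luciferin and ATP) before 10 nM enzyme started the reaction. Light output was measured 5 min later.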

[7] = target: Phospholipid hydroperoxide glutathione peroxidase GPX4 (Homo sapiens) (UniProt P36969); assay: Primary qHTS Assay for Inhibitors of Recombinant Selenoprotein Glutathione Peroxidase 4 (GPX4) (AID 1845192); note: nearly all actives have a fitted effect of over 65% in size; note: potency is the fitted concentration of half-maximal effect
Summary of the method: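 GR-coupled readout: 100 nM GR, 1 mM GSH, 0.5 mM NADPH; NADPH fluorescence (ex 340/em 450 nm) read at t=0 and after 15 min RT. GPX4 200 nM, preincubated 30 min with compound; substrate 0.5 mM CHP.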

[8] = measured here: PEO1 parental Z-AUC

Phospholipid hydroperoxide glutathione peroxidase GPX4 (Homo sapiens), sequence (P36969 whole entry, looked up): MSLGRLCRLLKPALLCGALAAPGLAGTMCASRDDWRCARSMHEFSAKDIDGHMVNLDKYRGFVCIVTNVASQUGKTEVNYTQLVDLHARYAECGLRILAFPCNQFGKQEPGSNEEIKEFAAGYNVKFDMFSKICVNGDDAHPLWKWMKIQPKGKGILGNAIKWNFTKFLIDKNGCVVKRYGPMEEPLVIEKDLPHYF
Glutathione peroxidase 1 (Homo sapiens), sequence (P07203 whole entry, looked up): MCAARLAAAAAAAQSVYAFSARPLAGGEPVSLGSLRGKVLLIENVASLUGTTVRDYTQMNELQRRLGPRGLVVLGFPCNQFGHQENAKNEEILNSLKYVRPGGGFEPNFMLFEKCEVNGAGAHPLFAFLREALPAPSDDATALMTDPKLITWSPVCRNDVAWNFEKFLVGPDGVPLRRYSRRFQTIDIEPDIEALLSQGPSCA

Compound | Potency [1] | Potency [2] | Potency [3] | Potency [4] | Z-AUC [5] | Z-AUC [5, 8] | Z-AUC ([5]; measured here: PEO4 Z-AUC) | Potency [6] | Potency [7]
O=C(c1ccc(/C=C/c2n[nH]c3ccccc23)cc1)N1CCNCC1 | inactive | inactive | inactive | inactive | -0.885 (inactive) | -0.223 | -0.438 | – | –
CCc1c(-c2ccccc2)c(-c2ccccc2)nn1-c1ccccc1-c1cccc(OCC(=O)O)c1 | inactive | inactive | 0.269 µM (active) | inactive | – | – | – | inactive | –
Cn1c2ccc(F)cc2c2c(C(=O)N3CCCC3)cn(-c3ccccc3)c(=O)c21 | 18 µM (active) | inactive | inactive | inactive | – | – | – | inactive | –
Nc1ccc(/C=C/C(=O)NCc2cc3cc(-c4ccc(C(=O)N5CCC(F)(F)CC5)cc4)cc(-c4ccc(F)cc4)c3o2)cn1 | inactive | – | inactive | inactive | -0.388 (inactive) | -0.891 | -0.788 | inactive | –
CC(C)(C(=O)NCC(F)(F)C(F)(F)F)C(=O)NC1C(=O)Nc2ccccc2-c2ccccc21 (centres undefined) | – | inactive | inactive | inactive | – | – | – | inactive | inactive
CCOC(=O)C(CCc1ccccc1)NC(C)C(=O)N1C(=O)N(C)CC1C(=O)O (centres undefined) | – | inactive | inactive | inactive | – | – | – | inactive | inactive
CC1(C)CC[C@]2(C(=O)O)CC[C@]3(C)C(=CCC4[C@@]5(C)C[C@@H](O)[C@H](O)C(C)(C)C5CC[C@]43C)C2C1 (some centres undefined) | – | inactive | inactive | inactive | – | – | – | inactive | inactive
O=C(Nc1ccc(S(=O)(=O)Nc2nccs2)cc1)C(c1ccccc1)c1ccccc1 | – | inactive | inactive | inactive | – | – | – | inactive | inactive
CO[C@H]1O[C@@H]2O[C@]3(C)CC[C@H]4[C@H](C)CC[C@@H]([C@H]1C)[C@@]24OO3 | – | inactive | inactive | inactive | – | – | – | inactive | inactive
O=C(O)Cc1ccc2oc(-c3ccc(NC(=O)/C=C/c4ccc(Br)cc4)c(F)c3)nc2c1 | – | inactive | inactive | inactive | – | – | – | inactive | inactive
O=C(O)c1cn(C2CC2)c2cc(N3C[C@@H]4C[C@H]3CN4)c(F)cc2c1=O | – | inactive | inactive | inactive | – | – | – | inactive | 10.1 µM (active)
CC(c1ncncc1F)C(O)(Cn1cncn1)c1ccc(F)cc1F (centres undefined) | – | inactive | inactive | inactive | – | – | – | inactive | inactive
C[C@@H]1COCCN1c1cc(C2(S(C)(=O)=O)CC2)nc(-c2cccc3[nH]ccc23)n1 | – | inactive | inactive | inactive | – | – | – | inactive | 18 µM (active)
Cc1ccc(F)cc1C(=O)Nc1ccc(C(=O)N2Cc3cccn3Cc3ccccc32)c(Cl)c1 | – | inactive | inactive | inactive | – | – | – | inactive | inactive
COc1cc2oc(-c3ccc(O)cc3O)cc2c(OC)c1CC=C(C)C | – | 6.56 µM (active) | inactive | inactive | – | – | – | inactive | inactive
NC1(C(=O)NC(CCO)c2ccc(Cl)cc2)CCN(c2ncnc3[nH]ccc23)CC1 (centres undefined) | – | inactive | inactive | inactive | – | – | – | inactive | inactive
CC1(c2nc3c(C(N)=O)cccc3[nH]2)CCCN1 (centres undefined) | – | inactive | inactive | inactive | – | – | – | inactive | inactive
COc1ccc2c(OC)c3ccoc3nc2c1OC | – | inactive | inactive | inactive | – | – | – | inactive | inactive
CN(C)C/C=C/C(=O)Nc1cc2c(Nc3ccc(F)c(Cl)c3)ncnc2cc1OC1CCOC1 (centres undefined) | – | inactive | inactive | inactive | – | – | – | inactive | inactive
NC(=O)Nc1cc(-c2cccc(F)c2)sc1C(=O)NC1CCCNC1 (centres undefined) | – | inactive | inactive | inactive | – | – | – | inactive | inactive
CC1CCN(C(=O)CC#N)CC1N(C)c1ncnc2[nH]ccc12 (centres undefined) | – | inactive | inactive | inactive | – | – | – | inactive | inactive
COC(=O)N[C@H](C(=O)N1[C@@H]2CC[C@@H](C2)[C@H]1c1nc2ccc(-c3ccc4c(c3)C(F)(F)c3cc(-c5cnc([C@@H]6CCC7(CC7)N6C(=O)[C@@H](NC(=O)OC)C(C)C)[nH]5)ccc3-4)cc2[nH]1)C(C)C | – | inactive | inactive | inactive | – | – | – | inactive | inactive
CN(C)c1nc(NC2CCC(NC(=O)c3ccc(F)c(F)c3)CC2)nc2ccccc12 (centres undefined) | – | inactive | inactive | inactive | – | – | – | inactive | inactive
Cn1nc(C(C)(C)C)cc1C(=O)NC(Cc1cccc(Cl)c1)C(=O)NCC#N (centres undefined) | – | inactive | inactive | inactive | – | – | – | inactive | inactive
CC(=O)OC1C(=O)C2(C)C(O)CC3OCC3(OC(C)=O)C2C(OC(=O)c2ccccc2)C2(O)CC(OC(=O)C(O)C(NC(=O)c3ccccc3)c3ccccc3)C(C)=C1C2(C)C (centres undefined) | – | inactive | inactive | inactive | – | – | – | inactive | inactive

Source: PubChem BioAssay (NCATS)
